Screening data: PubChem BioAssay, Johns Hopkins Ion Channel Center
The list is not random: actives were taken first. Their share in the collection is about 1.6%.
KCNQ2 block: blocks the rat KCNQ2 potassium channel; B-score at 10 µM; CHO-K1 KCNQ2, FluxOR thallium flux, 20 min; stronger effect = lower value; 310,000 tested, 1.1% active; AID 2156;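 active = fluorescence ratio B-score at most minus 3 library SDs, with starting brightness B-score within 2 library SDs, cut at about -5.5 in these data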
Target sequence (O88943 whole entry, looked up): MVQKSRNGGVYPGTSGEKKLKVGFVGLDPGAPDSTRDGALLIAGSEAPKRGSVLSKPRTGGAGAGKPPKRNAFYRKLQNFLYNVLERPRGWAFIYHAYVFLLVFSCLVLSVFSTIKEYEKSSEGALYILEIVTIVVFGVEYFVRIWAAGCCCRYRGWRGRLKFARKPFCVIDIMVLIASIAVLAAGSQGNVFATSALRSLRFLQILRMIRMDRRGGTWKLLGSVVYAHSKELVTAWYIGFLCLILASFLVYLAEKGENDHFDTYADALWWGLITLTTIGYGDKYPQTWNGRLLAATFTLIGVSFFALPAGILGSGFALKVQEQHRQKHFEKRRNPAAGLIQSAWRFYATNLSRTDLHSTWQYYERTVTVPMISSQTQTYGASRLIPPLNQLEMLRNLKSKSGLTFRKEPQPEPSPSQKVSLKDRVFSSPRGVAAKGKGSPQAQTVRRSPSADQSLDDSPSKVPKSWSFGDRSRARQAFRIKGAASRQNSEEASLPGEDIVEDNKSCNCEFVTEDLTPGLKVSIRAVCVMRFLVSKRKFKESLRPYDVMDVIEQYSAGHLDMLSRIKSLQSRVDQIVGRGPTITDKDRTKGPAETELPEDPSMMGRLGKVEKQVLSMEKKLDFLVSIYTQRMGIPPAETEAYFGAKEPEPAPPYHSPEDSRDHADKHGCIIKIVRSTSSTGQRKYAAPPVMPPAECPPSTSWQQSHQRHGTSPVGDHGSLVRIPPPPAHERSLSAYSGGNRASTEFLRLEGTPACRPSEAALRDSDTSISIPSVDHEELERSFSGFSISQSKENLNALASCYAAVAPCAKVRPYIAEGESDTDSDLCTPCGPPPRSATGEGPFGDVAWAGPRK
KCNQ2 pot: potentiators of rat KCNQ2 potassium channel | 310,000 tested, 0.54% active | CHO-K1 KCNQ2, FluxOR thallium flux fluorescence; stronger effect = higher value | B-score at 10 µM | O88943;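 active = fluorescence ratio B-score at least 3 SD of library B-scores, with initial fluorescence B-score within 3 of them, cut at about 5.3 in these data; same plate scores as AID 2156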;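 also: B-score of peak minus minimum over baseline fluorescence ratio after K+ and Tl+ stimulus; positive B-score means potentiation of KCNQ2 with more thallium influx and brighter signal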
Kir21 conf inh: confirmation of mouse Kir2.1 potassium channel inhibitors. Kir2.1-expressing cells, FluxOR thallium flux fluorescence; stronger effect = lower value. Tl flux remaining, % of negative control (stronger effect = lower value), % at 10 µM. shares compounds with KCNQ2 pot. 2,300 tested, 41% active;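 active = Primary-screen hit whose thallium flux fell at least 3 control SD below untreated wells in both duplicates, with normal baseline fluorescence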;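 also: 0% = blank wells without stimulus and 100% = stimulated no-compound controls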
HEK293 ctr: parental HEK293 activity in Kir2.1 inhibitor counter-screen | shares compounds with KCNQ2 pot | parental HEK293 cells, FluxOR thallium flux fluorescence; 0% = unstimulated blank wells | FluxOR signal as % of negative control (100 = no effect), % at 10 µM | 2,300 tested, 19% active;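 active = dye signal at least 3 control SD above or below untreated wells in both duplicates, raw fluorescence within 3, either direction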;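 also: percent is based on the flux ratio of peak minus minimum fluorescence over baseline F0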
CHO-K1 Tl ctr: counter-screen for KCNQ2 potentiators: effect in parental CHO-K1 cells | shares compounds with KCNQ2 pot | FluxOR thallium flux fluorescence; zero = vehicle mean+3SD, 100% = vehicle-minus-blank window | 1,200 tested, 43% active | AID 2282 | activity increase over 3SD of controls, % at 10 µM;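 active = signal rise of at least 3 SD above the untreated control mean, in both duplicate wells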;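 also: counter screen of KCNQ2 potentiator hits so any rise reflects channel-independent effects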
KCNQ1 pot spec: tests whether KCNQ2 potentiators also act on human KCNQ1; CHO KCNQ1 stable, FluxOR thallium flux fluorescence; beyond 3SD, as % of vehicle-control signal; shares compounds with KCNQ2 pot; 1,200 tested, 28% active; activation over 3SD threshold, % at 10 µM;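 active = fluorescence ratio rise of at least 3 SD of vehicle wells above their mean, in both replicate wells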;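 also: 0% = vehicle mean plus 3 SD and 100% = vehicle minus unstimulated blank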
KCNQ2 pot confirm: confirmation of rat KCNQ2 potassium channel potentiators. shares compounds with KCNQ2 pot. CHO-KCNQ2 cells, FluxOR thallium flux fluorescence. 1,200 tested, 68% active. potentiation, less the hit threshold, % at 10 µM. AID 2287;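 active = fluorescence ratio rising 3 SD or more over the vehicle control mean in both replicates, plus primary screen hit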;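 also: peak minus minimum thallium fluorescence divided by baseline after K/Tl stimulus; 0% = vehicle mean plus 3 SD and 100% = vehicle minus unstimulated blank difference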
Kir21 spec: tests whether KCNQ2 potentiators also affect mouse Kir2.1. shares compounds with KCNQ2 pot. HEK293 Kir2.1, FluxOR thallium flux fluorescence. activity over 3SD threshold, % at 10 µM. 1,200 tested, 2% active. AID 2345;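 active = fluorescence ratio rise of at least 3 SD above the vehicle-control mean, seen in both replicates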;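 also: 0% = vehicle mean plus 3 SD and 100% = vehicle minus no-stimulus blank window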
KCNQ2 W236L pot: potentiates the retigabine-insensitive rat KCNQ2 W236L mutant channel | shares compounds with KCNQ2 pot | CHO KCNQ2-W236L, automated patch clamp current | current increase over 3SD of negative controls (%), stronger effect = higher value, % at 25 µM | 940 tested, 10% active | AID 2558;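 active = current increase at least 3 SD of the untreated controls above them in both duplicate recordings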
* marks the source's active call; other numbers are inactive results; i = inactive; · = no result given.

SMILES | KCNQ2 block | KCNQ2 pot | Kir21 conf inh | HEK293 ctr | others
O=C(CN(Cc1ccco1)C(=O)c1ccc(Cl)cc1)Nc1c(Cl)cc(Cl)cc1Cl | i | · | · | ·
CCN(c1ccccc1)S(=O)(=O)c1ccc(OC)c(NC(=O)Cn2cnc3c2c(=O)n(C)c(=O)n3C)c1 | i | · | · | ·
CCOC(=O)c1c(CSc2ccccc2)oc2cc(Br)c(O)c(CN(C)C)c12 | i | 0.71 | · | ·
OCCNCc1ccc(OCc2ccc(Cl)cc2Cl)cc1 | i | · | 31%* | i
O=C(c1ccco1)N(CCC(c1ccccc1)c1ccco1)Cc1ccco1 (centres undefined) | -6.8* | -6.8 | 72%* | i
Cc1nnnn1/C(=C\c1ccccc1)C(=O)OCC(=O)Nc1ccc(Cl)cc1F | i | · | i | i
COc1cc(C2=NOC(C(=O)Nc3cc(C)on3)C2)cc(OC)c1OC (centres undefined) | i | 0.02 | · | ·
Cc1cc(CN(C)C(=O)c2ccc3nc(Cc4ccccc4F)oc3c2)on1 | i | 0.89 | · | ·
c1ccc(-c2nc3c(ccc4ccccc43)[nH]2)nc1 | i | 8.4* | i | i | CHO-K1 Tl ctr=31*;KCNQ1 pot spec=6.1*;KCNQ2 pot confirm=47*;Kir21 spec=-27;KCNQ2 W236L pot=i
COC(=O)CSc1[nH]c2ccc(F)cc2c1[N+](=O)[O-] | i | 6.4* | i | i | CHO-K1 Tl ctr=-10;KCNQ1 pot spec=-27;KCNQ2 pot confirm=29*;Kir21 spec=-40;KCNQ2 W236L pot=38%*
S=C(Nc1ccccc1)N1CCCCC1 | i | 6.9* | i | i | CHO-K1 Tl ctr=-14;KCNQ1 pot spec=6.3*;KCNQ2 pot confirm=-14;Kir21 spec=-29
O=C1ON=C(c2ccc(Cl)cc2)/C1=C/c1ccc(O)cc1 | -7.4* | -7.4 | 58%* | i
Cc1ccc(N=Nc2c(N)[nH]n3c(=O)cc(-c4ccccc4)nc23)cc1 | i | 4.3 | · | ·
Cc1cccc(NC(=S)N(CCCN2CCOCC2)C(C)c2cc3ccccc3o2)c1C (centres undefined) | i | · | · | ·
CCCc1cc(CN(C)C(=O)CC2C(=O)NCCN2Cc2ccccc2C)[nH]n1 (centres undefined) | i | · | · | ·
CCOc1ccc(NS(=O)(=O)c2c(C)nc3sccn3c2=O)cc1 | i | 1.9 | · | ·
CCN(CC)CC(=O)Nc1sc(C)cc1C(=O)c1ccccc1 | i | · | · | ·
COc1ccccc1CC(=O)N1CCCc2cc(C)ccc21 | i | · | i | i
COc1ccc(O[C@H]2C=C[C@@H](c3ccccc3)O[C@@H]2COC(=O)CC/C(C)=N/OC[C@@H](O)COCc2ccco2)cc1 | i | · | · | ·
CC(C)Cc1ccc(C(C)C(N)=NCCc2ccccc2)cc1 (centres undefined) | i | · | i | i
Cc1ccc(C(=O)O)cc1N=Cc1cc(Br)cc(Br)c1O | i | 10* | i | i | CHO-K1 Tl ctr=-20;KCNQ1 pot spec=-21;KCNQ2 pot confirm=31*;Kir21 spec=-21;KCNQ2 W236L pot=i
CC1OC(Oc2c(-c3cc(O)c(O)c(O)c3)oc3cc(O)cc(O)c3c2=O)C(O)C(O)C1O (centres undefined) | i | · | · | ·
CN(Cc1ccccc1)C(=O)c1cc2ccccc2o1 | i | · | · | ·
COc1ccccc1NC(=O)CN1CCN(c2ccccc2OC)CC1 | i | 1.5 | · | ·
Cc1ccc(OCCOCCN2CCN(C)CC2)c(C(C)(C)C)c1 | i | 0.05 | · | ·
SMILES | KCNQ2 block | KCNQ2 pot | Kir21 conf inh | HEK293 ctr | others
CC(C)c1nc(SCC(=O)c2ccc(F)cc2)c2ccccc2n1 | i | 11* | i | i | CHO-K1 Tl ctr=-9;KCNQ1 pot spec=-4;KCNQ2 pot confirm=36*;Kir21 spec=-40;KCNQ2 W236L pot=i
O=C(CSC1=NCCN1)Nc1ccccc1[N+](=O)[O-] | i | · | · | ·
COc1ccc(-c2c(C(F)(F)F)[nH]n3c(=O)cc(-c4ccccc4)nc23)cc1 | i | 15* | i | 225%* | CHO-K1 Tl ctr=-18;KCNQ1 pot spec=66*;KCNQ2 pot confirm=49*;Kir21 spec=-31;KCNQ2 W236L pot=i
CN(C)CCCOc1ccc(C(C)(C)c2ccccc2)cc1 | i | · | 36%* | i
COc1ccc(CN(C(=O)CSc2nnc(-c3ccc(F)cc3)o2)c2ccc(F)cc2)cc1 | i | · | · | ·
COCC(=O)Nc1sc2c(c1C(=O)OC)CCCC2 | i | · | · | ·
CC(/C=C1\SC(=S)N(NC(=O)c2ccc(C)cc2)C1=O)=C\c1ccccc1 | i | 9.2* | i | i | CHO-K1 Tl ctr=-4;KCNQ1 pot spec=-10;KCNQ2 pot confirm=-20;Kir21 spec=-21
CCCCn1c(=N)n(CC(O)COc2ccc(C)cc2)c2ccccc21 (centres undefined) | i | · | · | ·
CCN(CC)S(=O)(=O)c1cccc(C(=O)OCC(=O)Nc2ccccc2OC(F)F)c1 | i | 0.51 | · | ·
S=c1[nH]nc(COc2ccccc2)n1/N=C/c1ccc(Cl)c(Cl)c1 | i | · | · | ·
Cc1ccc(NC(=O)CC(N)=S)cc1 | i | · | · | ·
CC(C)(C)c1ccc(OCC(=O)NNC(=S)NC(=O)c2ccco2)c(Br)c1 | i | · | · | ·
CC1(C)CC(NC(=O)c2ccc(Br)o2)CC(C)(C)N1 | i | · | · | ·
CCCCN(CCCC)c1ccc(C(=O)c2ccccc2C(=O)O)c(O)c1 | i | 8.9* | i | i | CHO-K1 Tl ctr=-7;KCNQ1 pot spec=-22;KCNQ2 pot confirm=-2;Kir21 spec=-38;KCNQ2 W236L pot=i
CC(=O)Nc1ccc(S(=O)(=O)N2CCC(C(=O)N[C@@H](C)C(=O)NC3CCCC3)CC2)cc1 | i | · | · | ·
CCCC[C@@H]1C[C@H]1[C@@H](NC(=O)c1ccco1)c1ccccc1C(F)(F)F | i | · | · | ·
O=C(Nc1ccc(S(=O)(=O)Nc2ncccn2)cc1)c1cccc(S(=O)(=O)N2CCOCC2)c1 | i | · | · | ·
NC(=O)SCC(=O)Nc1ccc(Cl)cc1 | i | 6* | i | i | CHO-K1 Tl ctr=-10;KCNQ1 pot spec=20*;KCNQ2 pot confirm=20*;Kir21 spec=-40;KCNQ2 W236L pot=i
COc1ccc(/C(C)=N/NC(=O)c2ccccc2OCc2ccccc2)c(OC)c1 | i | · | · | ·
O=C(COc1ccc2ccccc2c1Br)N1CCCCC1 | i | 13* | i | i | CHO-K1 Tl ctr=-2;KCNQ1 pot spec=-25;KCNQ2 pot confirm=30*;Kir21 spec=-35;KCNQ2 W236L pot=i
COCCNC(=O)CSc1ccccc1C(=O)NCC1CCCCC1 | i | 0.1 | · | ·
CCCCc1ccc(NC(=O)CC(C)C)cc1 | i | 7.4* | i | 280%* | CHO-K1 Tl ctr=-19;KCNQ1 pot spec=-2;KCNQ2 pot confirm=94*;Kir21 spec=-21;KCNQ2 W236L pot=i
COc1ccccc1C1CCN(Cc2ccc(Cl)c(Cl)c2)CC1 | i | · | · | ·
Cc1ccc(-n2ncc(C(=O)Nc3cc(Cl)cc(Cl)c3)c2C2CCNCC2)cc1C | i | · | i | i
CSc1nccc(N/N=C/c2ccccc2)n1 | i | 0.31 | · | ·
SMILES | KCNQ2 block | KCNQ2 pot | Kir21 conf inh | HEK293 ctr | others
CCOC(=O)N1CCN(Cc2ccc(OCC(O)CN3CCCCC3)cc2)CC1 (centres undefined) | i | 0.86 | · | ·
CC1=CC(C)(C)N(C(=O)CCl)c2cc(C)ccc21 | i | · | · | ·
CCOc1ccc(N=Nc2ccc(O)c3ncccc23)cc1 | i | 23* | i | i | CHO-K1 Tl ctr=13*;KCNQ1 pot spec=12*;KCNQ2 pot confirm=-20;Kir21 spec=-21
Oc1c(Br)cc(Br)cc1/C=N/c1nc2c(s1)CCCC2 | i | 8.7* | i | i | CHO-K1 Tl ctr=48*;KCNQ1 pot spec=-6;KCNQ2 pot confirm=26*;Kir21 spec=-46;KCNQ2 W236L pot=4.4%*
Cc1cc(O)cc(C)c1NS(=O)(=O)c1ccc2ccccc2c1 | i | 2.7 | 56%* | i
O=C(c1cccc(Cl)c1)N1CCN(Cc2ccc3c(c2)OCO3)CC1 | i | · | · | ·
CCCCCn1c2c(c(=N)c3ccccc31)CCC2 | i | 0.75 | · | ·
CCCOC(=S)NC(=O)c1sc2ccccc2c1Cl | i | 20* | i | 312%* | CHO-K1 Tl ctr=22*;KCNQ1 pot spec=-12;KCNQ2 pot confirm=55*;Kir21 spec=-12;KCNQ2 W236L pot=i
